HEK293 tox – qHTS of GLP-1 Receptor Inverse Agonists: Cytotox Screen. HEK293 cAMP-luciferase reporter cells, luminescence, 24 h. Potency, µM (titrated, usually from 38.3 µM), inactives show at the highest dose activity change, negative = inhibition, most hits filed as inhibitors. 410,000 compounds, 0.13% hits. AID 624418, 2012;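 further: loss of luciferase light is scored as toxicity; potency means the concentration at half of the fitted maximal effect; on the % scale 0 is the no-effect control and ±100 the full control effect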
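1536-well qHTS counterscreen of the MLSMR; 200 cells/uL, 12 h pre-incubation, 23 nL cpd, 24 h at 37 deg C 5% CO2, luciferase detection reagent, 12 min RT, luminescence. Inhibition = undesired.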
PTHR1 agonist – qHTS for PTHR1 Agonists: Primary Screen; Parathyroid hormone/parathyroid hormone-related peptide receptor (Homo sapiens), Q03431; HEK293 GP2 PTHR1 cells, GloSensor cAMP luminescence, 1 h; Potency, µM (highest dose often 115 µM), for inactives: at the top dose activation, hits mostly activators; 410,000 compounds, 0.075% hits; AID 743266, 2014; further: potency means the concentration at half of the fitted maximal effect; nearly all actives have a fitted effect of over 55% in size
Target sequence (Q03431 whole entry, looked up): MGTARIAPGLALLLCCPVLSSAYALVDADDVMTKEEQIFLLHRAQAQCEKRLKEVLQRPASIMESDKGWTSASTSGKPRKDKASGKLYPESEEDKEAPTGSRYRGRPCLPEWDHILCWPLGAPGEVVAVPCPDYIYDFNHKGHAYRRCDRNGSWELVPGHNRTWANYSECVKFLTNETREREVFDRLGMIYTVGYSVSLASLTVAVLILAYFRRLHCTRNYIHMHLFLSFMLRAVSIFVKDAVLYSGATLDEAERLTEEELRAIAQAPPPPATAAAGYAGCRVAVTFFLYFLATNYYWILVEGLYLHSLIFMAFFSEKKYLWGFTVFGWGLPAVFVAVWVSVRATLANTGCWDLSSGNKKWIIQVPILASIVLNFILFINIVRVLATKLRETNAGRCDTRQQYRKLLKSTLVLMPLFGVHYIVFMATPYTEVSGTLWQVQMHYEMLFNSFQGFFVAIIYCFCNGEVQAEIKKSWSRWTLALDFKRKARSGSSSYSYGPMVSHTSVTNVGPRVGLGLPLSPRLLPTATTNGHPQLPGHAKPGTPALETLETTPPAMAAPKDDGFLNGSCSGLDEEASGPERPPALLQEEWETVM
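HEK-293-derived GP2 cells expressing PTHR1 and a GloSensor cAMP reporter, 3,000/well, plated overnight, given luciferin plus IBMX (each 0.5 mM as added) for 1 h at 37 °C, then compound for 1 h at 37 °C. Luminescence was read after 15 min at room temperature.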
RXFP1 agonist – qHTS Assay for Agonists of the Relaxin Receptor RXFP1 | Relaxin receptor 1 (Homo sapiens), Q9HBX9 | HEK293T-RXFP1 cAMP TR-FRET, 30 min; response scale: percent of porcine relaxin response, buffer zero | Potency, µM (series often up to 57.5 µM), for the others: at the highest dose activation, hits mostly activators | 370,000 compounds, 0.3% hits; further: potency means the concentration at half of the fitted maximal effect; on the % scale 0 is the no-effect control and ±100 the full control effect; nearly all actives have a fitted effect of over 60% in size
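HEK293T cells stably expressing RXFP1 were pretreated with the PDE4 inhibitor Ro 20174, exposed to compounds for 30 min at 37C, lysed, and cAMP was read by TR-FRET. Data normalized to buffer (basal) and 29 nM porcine relaxin (100%).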
RXFP1 antagonist – qHTS Assay for Antagonists of the Relaxin Receptor RXFP1 | Relaxin receptor 1 (Homo sapiens), Q9HBX9 | HEK293-RXFP1, relaxin-stimulated cAMP HTRF, 30 min; active compounds read low | activity change, negative = inhibition, % at 57.5 µM | 350,000 compounds, 0.59% hits;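 active means activity change of -60% or lower, but not beyond a set lower limit; inconclusive means change between -60% and -40%, or beyond the set limit; inactive means change above -40%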; further: on the % scale 0 is the no-effect control and ±100 the full control effect
TSHR antagonist – Antagonists of the Thyroid Stimulating Hormone Receptor: HTS campaign; Thyrotropin receptor (Homo sapiens), P16473; TSHR-expressing cells, TSH-stimulated cAMP HTRF, 2 h; active compounds read low; activity change, negative = inhibition, % at 11.5 µM; 330,000 compounds, 0.2% hits;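 active means activity change below a set negative limit, meaning inhibition stronger than a set level, cut at about -70% in these data; inconclusive means activity change between two set negative limits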; further: on the % scale 0 is the no-effect control and ±100 the full control effect
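Competitive HTRF cAMP read-out (cryptate anti-cAMP antibody, cAMP-d2; 30 min, room temperature) in freshly harvested TSHR cells. Compounds added before TSH at EC80 (4nM final), followed by 2 hours' incubation at 37 deg C.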
NPSR antagonist – qHTS Assay for Antagonists of the Neuropeptide S Receptor: cAMP Signal Transduction | Q6W5P4 | CHO-NPSR cells, cAMP TR-FRET, antagonist mode | Potency, µM (series often up to 38.3 µM), inactives show top-dose activity change, negative = inhibition, hits mostly inhibitors | 220,000 compounds, 1% hits; further: potency means the concentration at half of the fitted maximal effect; on the % scale 0 is the no-effect control and ±100 the full control effect; nearly all actives have a fitted effect of over 50% in size
* = called active by the depositor; i = inactive; ? = inconclusive; . = no result shown; [ ] = remark or other dose. This is one part of a sample in which hits are shown more often than they occur. Unless noted, the call rests on the fitted dose curve; in most records, active means well fitted curve in the direction sought with a large enough effect; inconclusive means small, poorly fitted or top-dose-only effect, or another doubt; inactive means no such curve, though single readings can be large; an effect the other way counts as inactive or inconclusive.

SMILES	HEK293 tox	PTHR1 agonist	RXFP1 agonist	RXFP1 antagonist	TSHR antagonist	NPSR antagonist
CCC1Sc2ccc(S(=O)(=O)N3CCN(c4ccccc4)CC3)cc2NC1=O (stereo not drawn)	-4%	-32%	0%	-67*	-11	.
CCc1nnc(NS(=O)(=O)c2ccc(NC(=S)NC(=O)/C=C/c3ccc([N+](=O)[O-])cc3)cc2)s1	-1%	i	1%	4	1	8%
CCOC(=O)NNc1ccc(N(CC)CC(C)O)nn1 (stereo not drawn)	.	.	.	10	.	.
c1ccc2c(c1)CC/C2=N/Nc1nc2ccccc2[nH]1	3.5µM*	i	0%	?	0	7.9µM*
COC(=O)c1c(NC(NC(=O)CC(C)C)C(Cl)(Cl)Cl)sc2c1CCC2 (stereo not drawn)	9%	-13%	0%	.	-47	?
COc1ccc(C(=O)C2CCCN(C3Cc4ccccc4C3)C2)c(OC)c1 (stereo not drawn)	?	-20%	1%	-65*	-24	0%
Cc1ccc(C(=O)c2oc3ccccc3c2NC(=O)COc2ccccc2C)cc1	4%	-47%	23%	.	.	.
CC/C(=N\NC(=O)c1nnn(-c2nonc2N)c1CN(C)c1ccccc1)c1ccccc1	6%	i	3%	-102*	-6	.
O=C(c1ccncc1)N1CCN(C2CCC(c3ccccc3)CC2)CC1 (stereo not drawn)	-5%	-35%	0%	-64*	12	3%
CCOc1ccc(C2Nc3ccc4ccccc4c3-c3c2c(=O)oc2ccccc32)cc1 (stereo not drawn)	9%	-10%	2%	-10	3	10µM*
O=C(CSc1nnc(CNC(=O)c2ccco2)o1)Nc1ccc(OC(F)(F)F)cc1	5%	-23%	2%	-110*	8	.
CC(C)OC(=O)c1c(NC(=O)C2c3ccccc3Oc3ccccc32)sc2c1CCCC2	19%	-13%	22µM*	4	.	.
CN1C[C@@H]2C(c3ccc(Cl)nc3)C3(c4ccccc4)CC2(C3)[C@H]1c1ccccc1 (stereo partly drawn)	-13%	i	-4%	.	52	4µM*
CCN(CC)c1ccc2nc3c4ccccc4c(=O)cc-3oc2c1	-14%	-28%	5%	2	-9	.
O=S(=O)(c1ccc(=S)[nH]c1)N1CCN(Cc2ccccc2)CC1	9%	i	.	-66*	1	.
O=C(CCc1nnc2n(Cc3ccc(Cl)cc3)c(=O)c3ccccc3n12)N1CCN(c2ccccn2)CC1	1%	i	-1%	11	-134*	.
Oc1ccc(C=NNC(=S)Nc2ccc(F)cc2)c(O)c1	-4%	-1%	.	-64*	.	.
CCCCCCCCCCCCOCCOCCOCCOCCOCCOCCOCCOCCOCCO	.	.	.	-26	.	.
CC(=O)COC(=O)c1cc(-c2ccc(C)cc2)nc2ccccc12	1%	-8%	0%	3	3	8%
CCC(CC)C(=O)Nc1nnc(SCC(=O)NC2CC2)s1	6%	-2%	0%	0	2	.
CCSc1ncc(Cl)c(C(=O)Nc2ccc(S(=O)(=O)N3CCC(C)CC3)cc2)n1	-7%	-4%	3%	.	.	.
COc1cc(NC(=O)C(C)C)ccc1NC(=O)c1ccco1	2%	-11%[57.5 µM]	-1%	6	-93*	-8%[7.67 µM]
CCN(CC)S(=O)(=O)c1ccc(N2CCCCS2(=O)=O)cc1	6%	i	0%	-1	.	.
O=C1C=C(N2CCCCC2)c2ccccc2C1=O	10µM*	-23%	.	4	.	.
COc1ccc(C(=O)Nc2nc3ccccc3s2)cc1	?	-7%	2%	-66*	-5	.
SMILES	HEK293 tox	PTHR1 agonist	RXFP1 agonist	RXFP1 antagonist	TSHR antagonist	NPSR antagonist
CC1=C(C(=O)Nc2cccnc2)C(c2ccc(F)cc2)n2nc(SCc3ccccc3F)nc2N1 (stereo not drawn)	-11%	i	-1%	.	.	.
CO[C@@]1(NC(=O)C(C(=O)O)c2ccc(O)cc2)C(=O)N2C(C(=O)O)=C(CSc3nnnn3C)CO[C@@H]21 (stereo partly drawn)	.	.	.	14	.	.
N#C/C(=C\c1ccc(N2CCOCC2)o1)c1ccccc1	7%	-13%[57.5 µM]	2%	-8	-82*	?
CCCC(C(=O)NC(C)(C)C)N(CCN1CCOCC1)C(=O)CNS(=O)(=O)c1ccccc1 (stereo not drawn)	-5%	i	1%	1	0	.
O=S(=O)(NC1C2CC3CC(C2)CC1C3)c1ccc(F)cc1 (stereo not drawn)	12%	-3%	1%	-7	-7	.
CN(CC(=O)Nc1ccc(F)cc1)C(=O)COC(=O)Cc1c(F)cccc1Cl	-1%	18%	1%	16	12	.
Cc1cc(C)n2nc(C(=O)Nc3ccc4c(c3)OCCO4)nc2n1	2%	-32%	14µM*	16	137	.
CC1(C)Cc2ccccc2/C(=C/C(=O)N2CCCCCC2)N1	-15%	i	3%	18	-11	7.9µM*
CCCN=C1N(CC)C[C@@H]2[C@@H]3C(=O)N(Cc4ccccc4)C(=O)[C@@H]3[C@](Cc3ccccc3)(C(=O)OC)N12	0%	i	.	.	-9	.
CCCCCC(=O)Nc1nc(C)c(-c2csc(Nc3cc(OC)ccc3OC)n2)s1	1%	45µM*	1%	.	105	?
CC(NC(=O)/C(C#N)=C/c1ccco1)c1ccccc1 (stereo not drawn)	1%	i	4%	-22	12	-8%
COc1ccc(-c2cc3c(=O)n(CC(=O)NCc4cccnc4)nc(C)n3n2)cc1	9%	i	1%	14	-139*	.
COc1cc(C)ccc1OCCOc1cc(C)ccc1Cl	-12%	-4%	0%	-4	-25	10µM*
CCc1ccc2c(c1)/C(=C/C(=O)c1cccs1)C(=O)N2	?	-24%[57.5 µM]	1%	-92*	-31	10µM*
CCc1cc2c(=O)c(-c3cnn(-c4ccccc4)c3)c(C)oc2cc1OCC(=O)Nc1ccc(F)c(F)c1	-2%	i	2%	3	8	7.9µM*

Bioassay records (PubChem BioAssay)
